Values joined by “and” are separate entries in the source; they are usually repeats but may differ in a detail not shown here. Equal values may be shown once. The whole screen tested about 320,000 compounds, of which about 2,100 (0.66%) were called active. Roughly 53% stayed inconclusive and do not appear here. Calls follow the shape of the dose curve; as a rule, active = well fitted inhibition curve with a large enough effect in the signal ratio, with a control signal flat (not every such curve was filed as active); inconclusive = small, poorly fitted or top-dose-only effect, or effect the other way, or a change in a side signal; inactive = flat fitted curve, though single readings scatter; the % refers to the signal ratio. The list comes from a sample in which actives are over-represented; it also holds similar structures and randomly drawn compounds.
Test: qHTS Assay for Lipid Storage Modulators in Drosophila S3 Cells;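 as to cell number change: cells counted by Cell Tracker Red CMTPX staining in the red channel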
Conditions: BODIPY lipid droplet fluorescence, 18-24 h, cells fed with added oleic acid; cell number change: measured here: cell count max response; series mostly up to 46.1 µM
Source text: NIH Molecular Libraries Probe Production Centers Network [MLPCN] NIH Chemical Genomics Center [NCGC] MLPCN Grant: 1 R03 MH085686-01 Assay Submitter (PI): Beller, Mathias; Max-Planck-Institut fur Biophysikalische Chemie NCGC Assay Overview: Storing lipids as a reservoir for energy or the anabolism of elementary metabolites is a common feature of probably all cells and is conserved from bacteria to humans. The universal cellular lipid storage organelle is the so-called lipid storage droplet (LD). Although ubiquitous, LDs share a simple structure composed of a hydrophobic core that harbors the storage lipids, which is shielded by a droplet-specific phospholipid monolayer to which proteins are attached. The current model of LD biogenesis involves an incorporation of the lipid core into the membrane leaflets of the endoplasmic reticulum (ER) followed by a subsequent budding-like maturation of a LD, which ultimately pinches off. Once released, LD volume can increase by localized lipogenesis or fusion of existing droplet. Storage lipids are re-mobilized enzymatically by lipase activity. Lipase regulation in the adipocyte is heavily studied and involves multiple components including catecholamine signaling, the LD-associated proteins Perilipin and comparative gene identification (CGI-58) and at least two lipases named hormone sensitive lipase (HSL) and adipocyte triglyceride lipase (ATGL). LD regulation outside of the adipocyte is poorly understood and only few components are known. However, there is an urgent need to learn more about ectopic fat depots as mislocalized storage of lipids, for example in the liver or muscle, is an eminent health problem associated with insulin resistance or the metabolic syndrome. We developed a laser-scanning cytometer assay to enable 1,536-well screening and combined the results of the small molecules screen with an RNAi database based on lipid storage.
Triacsin C (Sigma-Aldrich T-4540), an inhibitor of long-chain fatty acyl CoA synthetase that blocks synthesis of triglycerides, was used as a positive control for lipid under-storage. A total of 23 nL of compound solution of different concentrations were transferred to the assay plates using a Kalypsys pin tool equipped with a 1,536-pin array containing 10-nL slotted pins (FP1S10, 0.457-mm diameter, 50.8 mm long; V&P Scientific). One microliter of oleic acid (400 uM) was added, and the plate was lidded with stainless steel rubber gasket lined lids containing pinholes. […] Fluorescence was detected by excitation of the fluorophores with a 488-nm laser on an Acumen Explorer (TTP Lab Tech). The total intensity in channel 2 (500-530 nm) reflected lipid droplet accumulation. Cells were detected using channel 3 (575-640 nm) with 5-um width and 100-um depth filters. The ratio of the number of objects in PMT channel 2 over the number of objects in PMT channel 3 was also calculated. Percent activity was computed relative to an internal control (100% inhibited lipid droplet deposition due to the presence of 20 uM Triacsin C), which was added to 32 wells/plate.
Potency is read from the fitted curve at half-maximal effect.

SMILES | Potency | cell number change
Cc1cc(Nc2ccc(Cl)cc2)nc(-c2ccccc2O)n1 | inactive | 25.5%
O=C(O)c1cnn(-c2ccccc2)c1-c1ccncc1 | inactive | –
Cc1ccc(NC(=O)CSc2ccccc2NC(=O)c2cccc(Cl)c2)cc1Cl | inactive | -1.09%
CC(=O)c1sc(NC(=O)c2cc(=O)c3ccccc3o2)nc1C | inactive | -11.4%
O=C(O)c1cc(=O)c2cc(Cl)ccc2o1 | 23.1 µM (active) | -8.2%
CCOC(=O)C1CCCN(S(=O)(=O)c2ccc(Br)s2)C1 (stereo not drawn) | inactive | -14.8%
O=[N+]([O-])c1ccc(Oc2ccc(OCc3ccccc3)cc2)nc1 | inactive | -9.11%
Cc1c(N(C(=O)c2cnccn2)C2(C(=O)NC3CCCC3)CCCCC2)c(=O)n(-c2ccccc2)n1C | inactive | -4%
COc1ccc(NC(=O)CN2C(=O)NC3(CCCC3)C2=O)c(OC)c1 | inactive | -7.62%
CCCCn1c(=O)[nH]c(=O)c2c1nc(Cn1ncc(Cl)c(Cl)c1=O)n2CCC | 9.2 µM (active) | -17.5%
O=C(O)c1ccc(/C=N/Nc2ncc(C(F)(F)F)cc2Cl)cc1 | inactive | 0.452%
Cc1ccc(N(CC(=O)NC2CCCCC2)S(=O)(=O)c2c(C)nn(C)c2C)cc1 | inactive | 5.73%
COc1ccccc1NC(=O)c1cccc2c(Br)cccc12 | inactive | -20.6%
COc1ccc(/C=C2\SC(=S)N(CCC(=O)Nc3cccc(O)c3)C2=O)cc1OC | inactive | -7.94%
CCc1ccccc1N(CC(=O)NCC1CCCO1)C(=O)CCC(=O)Nc1cc(C)on1 (stereo not drawn) | 25.9 µM (active) | 7.08%
Cc1ccc(C2=NNC(C(O)C(O)C(O)C(O)CO)S2)cc1 (stereo not drawn) | 23.1 µM (active) | -6.96%
CC(=Nc1ccc(O)cc1)c1sc2ccccc2c1O | inactive | 0.835%
CCOc1ccccc1NC(=O)CSc1nnc(CCC(=O)Nc2ccccc2F)n1C | inactive | -0.293%
CCCCCC(=O)Nc1cc(N(C)C)nc2ccccc12 | inactive | 6.14%
COCCN(C(=O)COC(=O)/C(=C/c1ccccc1)NC(C)=O)c1c(N)n(Cc2ccccc2)c(=O)[nH]c1=O | inactive | -11.6%
CCCN(CCC(=O)Nc1ccccc1F)CC1CC1 | inactive | 22.5%
COC(=O)COc1coc(CN2CCN(c3cccc(Cl)c3)CC2)cc1=O | inactive | 12.5%
Cc1cccc(-n2cc(CN3CCCN(C=O)CC3)c(-c3cccc(F)c3)n2)c1 | inactive | -4.39%
Brc1ccccc1OCCCN1CCCCCC1 | inactive | 5.41%
CCCCn1c(N)c(N(CC(C)C)C(=O)c2cnccn2)c(=O)[nH]c1=O | inactive | -16.5%

SMILES | Potency | cell number change
COC(=O)c1ccc(CON2C(=O)c3ccccc3C2=O)cc1 | inactive | -3.96%
COc1ccc(N(C(=O)Cn2nnc(-c3ccc(F)cc3)n2)C(C)C(=O)NC2CCCC2)cc1 (stereo not drawn) | 1.3 µM (active) | 10.5%
Cc1ccc(Cl)cc1NC(=O)CNC(=O)N1CC(=O)Nc2ccccc21 | inactive | -12.7%
Oc1ccc(-c2nc(-c3ccc(O)c(O)c3)cs2)cc1 | 0.0116 µM (active) | -11.8%
COc1ccc(N2CCN(C(=O)c3ccc4nc(N5CCCCC5)sc4c3)CC2)cc1 | inactive | –
COC(=O)c1c(N)sc(C(=O)N2CCOCC2)c1C | inactive | 8.28%
CC(=O)c1cccc(NC(=O)COc2ccc(S(=O)(=O)N3CCCCC3)cc2)c1 | inactive | 12.3%
C=CCSc1nc(O)c(CC)c(=O)n1C(C)CC (stereo not drawn) | inactive | -4.8%
COc1ccc2c(c1)C(=O)N(c1ccccc1)C(=O)C2 | 23.1 µM (active) | -11.7%
CC(C)C(c1nnnn1C1CCCC1)N1CCCCC1 (stereo not drawn) | inactive | -26.8%
COc1ccc(-c2cc(C)no2)cc1S(=O)(=O)N(C)c1ccc(C)cc1 | inactive | -26.4%
COc1ccc(S(=O)(=O)N2CCC(C(=O)N[C@@H](C)C(=O)NCc3ccc(F)cc3)CC2)cc1 | inactive | 13.5%
CC(C(=O)O)c1cccc(C(=O)c2ccccc2)c1 (stereo not drawn) | 23% and -14% | –
CC(C)Sc1nc2c(c(=O)[nH]c(=O)n2C)n1Cc1ccccc1 | inactive | –
COc1ccc(N2CCN(C(=O)CCNS(=O)(=O)c3cc(Br)cnc3N)CC2)cc1 | inactive | –
Cc1ccc(SC(C)C(=O)Nc2ncn[nH]2)cc1 (stereo not drawn) | inactive | –
COc1ccc2c(c1)[C@H]1[C@H](CO2)[C@H](c2ccccc2)[C@]2(C)C(=O)Nc3ccccc3C(=O)N12 | inactive | -2.57%
COc1ccc(S(=O)Cc2ccc(C(=O)NC3CC3)o2)cc1 (stereo not drawn) | inactive | 13.8%
Cc1ccc(NC(=O)c2cc(-n3cnnc3)ccc2Cl)cc1 | inactive | -2.68%
COc1ccc(-c2ccc(SCC(=O)N3c4ccccc4CC3C)nn2)cc1OC (stereo not drawn) | inactive | –
CS(=O)(=O)c1ccc2nc(NC(=O)c3cccc(Cl)c3)sc2c1 | inactive | 5.93%
COc1ccc(S(=O)(=O)N2CCCCCC2)cc1C(=O)Nc1ccc(C)cn1 | inactive | –
COCCNc1ncnc2nc[nH]c12 | inactive | 7.15%
CN(Cc1cccc(Cl)c1)C(=O)C1CSC2(C)CCC(=O)N12 (stereo not drawn) | inactive | 2.85%
O=C(COC(=O)Cn1cnc2ccccc21)Nc1cccc(S(=O)(=O)N2CCOCC2)c1 | inactive | -0.979%

SMILES | Potency | cell number change
O=C(COC(=O)c1cccc(S(=O)(=O)N2CCOCC2)c1)Nc1ccc(Cl)cn1 | inactive | -3.5%
Cc1ccccc1OCc1ccc(C(=O)N2CC(C)OC(C)C2)o1 (stereo not drawn) | 32.6 µM (active) | 14.8%
COCCN1C(=O)N[C@H](c2cccc(C(F)(F)F)c2)C(C(=O)OC)=C1C | inactive | 3.4%
CCN1CCc2nc(NC(=O)c3ccc(S(=O)(=O)N(C)C)cc3)sc2C1 | inactive | –
CN1CCN(NC(=O)Nc2ccc(F)cc2)CC1 | inactive | 17.8%
COC(=O)c1cc(CNC(=O)c2sccc2-c2ccccc2)ccc1OC | inactive | -10.7%
CC(NC(=O)COC(=O)CCN1C(=O)C2CC=CCC2C1=O)c1ccc(Br)cc1 (stereo not drawn) | 9.2 µM (active) | 1.69%
O=[N+]([O-])c1ccc2c(c1)c1ccccc1n2CCO | inactive | 0.129%
O=C1c2ccccc2NC(c2cccc([N+](=O)[O-])c2)N1CCc1ccccc1 (stereo not drawn) | 5.8 µM (active) | 8.73%
COc1ccc(-c2nc(CS(=O)(=O)CC(=O)NCc3cccc(OC)c3OC)c(C)o2)cc1 | inactive | 10.4%
CCOCCc1nnc(NC(=O)CCS(=O)(=O)c2ccccc2)s1 | inactive | -12%
COc1ccc(OCC(NS(=O)(=O)c2ccc(-n3cnnn3)cc2)C(C)C)cc1 (stereo not drawn) | 0.13 µM (active) | –
CCc1nn(CCCC(=O)NCc2ccccc2C)c(=O)c2cc3occc3n12 | inactive | -19.5%
CCOc1cc(-c2ccc3c(c2)OCO3)cc(=O)c2c(C)oc(C)c12 | inactive | -26.2%
CCOCCCNc1c2c(nc3cc(-c4ccc(F)cc4)nn13)CCC2 | inactive | 9.58%
COC(=O)C1(Cc2cc(-c3cccc(Br)c3)no2)CCN(C(=O)OC(C)(C)C)CC1 | inactive | 7.19%
O=C(O)COc1ccc(/C=N/NC(=O)c2ccccc2Br)cc1 | inactive | -13.2%
Cc1cc2c(cc1S(=O)(=O)N(C)c1ccccc1)n(C)c(=O)n2C | inactive | 9.55%
CC(=O)c1ccc(S(=O)(=O)N2CCCc3ccccc32)cc1 | inactive | 13.2%
COc1ccccc1OCC(=O)Nc1cc(NC(=O)COc2ccccc2OC)cc(C(=O)O)c1 | inactive | -10.7%
CCOCc1[nH]c(=S)[nH]c(=O)c1Cc1ccc(OCC)cc1 | inactive | 9.42%
COc1ccc(-n2nnc3c(=O)n(CC(=O)N4CCCCC4)cnc32)cc1 | inactive | –
Cc1cc(CN2CCCC(N3CCc4ccccc4C3)C2)cc(C)c1O (stereo not drawn) | inactive | -2.22%
O=C(Nc1ccccc1F)C(=O)c1cn(CC(=O)N2CCCCC2)c2ccccc12 | inactive | -5.77%
COc1ccccc1N1CCN(CC(C)N(C(=O)C2CCCCC2)c2ccccn2)CC1 (stereo not drawn) | inactive | 9.42%

SMILES | Potency | cell number change
O=C1NC(c2ccccc2)=C(c2ccc3ccccc3n2)C(c2ccccc2)N1 (stereo not drawn) | inactive | -0.112%
Cc1ccccc1NC(=O)c1onc2c1CCCC2 | 25.9 µM (active) | –
Cc1cccc(NC(=O)CSc2nc3ccccc3nc2N2CC(C)OC(C)C2)c1 (stereo not drawn) | inactive | 8.93%
CC(=O)c1cccc(NC(=O)N2CCCCCC2)c1 | inactive | -8.42%
Cc1ccc(S(=O)(=O)N2CCOCC2)cc1NC(=O)COc1ccc(C(=O)c2ccccc2)cc1 | 7.31 µM (active) | 12.9%
CN(C)S(=O)(=O)c1ccc(C(=O)/C=C/c2cccnc2)cc1 | 0.326 µM (active) | 10.3%
O=C(CN1CCN(C(=O)CNC(=O)c2ccc3c(c2)OCO3)CC1)Nc1ccccc1Cl | inactive | 2.76%
Cc1cc(NC(=O)c2ccccc2F)on1 | inactive | -0.938%
COc1ccc(-c2csc3ncn(-c4cccc(C)c4)c(=O)c23)cc1OC | inactive | 14.7%
CC(C)NC(=O)c1[nH]nc2c1CCc1ccccc1-2 | inactive | -0.945%
O=C(CSc1nc2ccc(S(=O)(=O)N3CCOCC3)cc2[nH]1)N1CCOCC1 | 18.4 µM (active) | 8.23%
CCCc1cc(=O)oc2cc(OCC(=O)NCCc3ccc(S(N)(=O)=O)cc3)ccc12 | inactive | -10.3%
COC(=O)C1(C)NC(c2ccc(O)cc2)C2C(=O)N(c3ccc(C)cc3)C(=O)C21 (stereo not drawn) | inactive | -4.99%
CCN(CC)CCCNC(=O)CSc1nc(-c2ccc(F)cc2)cc(C(F)(F)F)n1 | inactive | 4.94%
COc1ccc(OC)c(NC=C2C(=O)OC3(CCCCC3)OC2=O)c1 | inactive | -8.05%
COCCSc1nnc(NC(=O)COC)s1 | 25.9 µM (active) | -16.2%
O=C(c1cc(C2CC2)nn1-c1ccccc1)N1CCN(S(=O)(=O)c2ccccc2)CC1 | 16.4 µM (active) | -11.8%
Cc1cccc(N2CCN(C(=O)C3(S(=O)(=O)c4ccc(Cl)cc4)CC3)CC2)c1C | inactive | 0.245%
COc1ccccc1CNC(=O)[C@@H]1CCCN1S(=O)(=O)c1ccc(Cl)cc1 | inactive | -7.14%
CCCC1(C(=O)OCC)NC(c2ccc(O)cc2)C2C(=O)N(c3ccc4c(c3)OCCO4)C(=O)C21 (stereo not drawn) | 18.4 µM (active) | –
O=C(O)c1ccccc1NC(=O)C1CCCO1 (stereo not drawn) | 23.1 µM (active) | -12.3%
Cc1ccc(N(C(=O)Cc2cccs2)C(C(=O)NC2CCCCC2)c2ccccn2)cc1C (stereo not drawn) | inactive | 4.06%
Fc1ccc(C2c3[nH]c4ccccc4c3CCN2Cc2cccn2-c2ncccn2)cc1 (stereo not drawn) | inactive | 1.18%

Reference: PubChem BioAssay AID2685 (National Center for Advancing Translational Sciences (NCATS), 2010)
